A short description of assay [1]: ATG_NFI_CIS: Attagene CIS-FACTORIAL HepG2 Assay for human Nuclear Factor I (NFI) (AID 2282989). The settings on record: HepG2 cis-regulatory reporter, NFI response element transcription; actives raise or lower the signal. The gist of the method:
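Reporter transcription driven by endogenous transcription factors in HepG2 cells; 24 h treatment. Quantitation by labelled RT-PCR fragments on capillary electrophoresis, gain- or loss-of-signal relative to DMSO.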

The target of assay [2] is Myc proto-oncogene protein (Homo sapiens) (UniProt P01106). The experiment in a line: ATG_Myc_CIS: Attagene CIS-FACTORIAL HepG2 Assay for human Myelocytomatosis (Myc) Proto-Oncogene Transcription Factor (AID 2282990). The settings on record: HepG2, Attagene cis-reporter transcription factor activity; actives raise or lower the signal. In a few lines: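 DMSO-normalised, bidirectionally fitted reporter mRNA signal. HepG2 cells transfected with cis reporter constructs, treated 24 h; transcripts detected by RT-PCR, 6-FAM primer extension and CE.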
Chain of Myc proto-oncogene protein (Homo sapiens) (P01106 whole entry, looked up): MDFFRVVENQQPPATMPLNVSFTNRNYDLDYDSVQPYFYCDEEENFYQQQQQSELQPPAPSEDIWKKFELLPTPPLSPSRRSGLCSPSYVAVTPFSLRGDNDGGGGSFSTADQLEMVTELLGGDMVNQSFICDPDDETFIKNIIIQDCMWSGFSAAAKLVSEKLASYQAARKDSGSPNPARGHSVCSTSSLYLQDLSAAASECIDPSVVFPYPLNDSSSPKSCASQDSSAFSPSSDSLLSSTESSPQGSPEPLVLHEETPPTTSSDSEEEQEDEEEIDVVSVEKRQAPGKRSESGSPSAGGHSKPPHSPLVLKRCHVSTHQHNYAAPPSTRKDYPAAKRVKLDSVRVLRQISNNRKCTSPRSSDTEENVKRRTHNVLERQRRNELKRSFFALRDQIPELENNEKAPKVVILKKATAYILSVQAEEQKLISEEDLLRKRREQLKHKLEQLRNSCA

Assay [3] in a line: ATG_NF_kB_CIS: Attagene CIS-FACTORIAL HepG2 Assay for human Nuclear Factor Kappa B (NF-kB) (AID 2282991). The settings on record: HepG2 Attagene cis-factorial NF-kB reporter mRNA; actives raise or lower the signal. The gist of the method: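 Read-out: reporter transcript levels quantified by RT-PCR plus capillary electrophoresis of 6-FAM-labelled, HpaI-cut fragments. Transfected HepG2 cells, 24 h compound exposure, endogenous NF-kB-driven cis element; gain or loss scored versus DMSO.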

A short description of assay [4]: ATG_Oct_MLP_CIS: Attagene CIS-FACTORIAL HepG2 Assay for human Octamer-Binding Transcription Factor (Oct) (AID 2282993). The settings on record: HepG2 Attagene cis-factorial Oct reporter, mRNA; actives raise or lower the signal. The gist of the method:
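Transfected HepG2 cells, 24 h treatment. Reporter mRNA quantified by RT-PCR–capillary electrophoresis; bidirectional fitting against DMSO.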

Assay [5] addresses human Peroxisome Proliferator-activated Receptor alpha (PPARa), PPARA (gene 5465) (UniProt Q07869). The assay can be described thus: ATG_PPARa_TRANS: Attagene TRANS-FACTORIAL HepG2 Assay for human Peroxisome Proliferator-activated Receptor alpha (PPARa) (AID 2283001; active = hit-call score of the fitted dose curve at least 0.9, where 1 is the maximum;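 for AC50: potency for gain of reporter signal over DMSO so agonist or activator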). The gist of the method:
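Gain-of-signal endpoint: reporter mRNA induction relative to DMSO, detected by fluorescent RT-PCR and capillary electrophoresis. HepG2 cells transiently carried GAL4-UAS-driven reporter units plus NR-Gal4 fusion; exposure lasted 24 h.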

In assay [6] the target is Cellular tumor antigen p53 (Homo sapiens) (UniProt P04637). The experiment in a line: ATG_p53_CIS: Attagene CIS-FACTORIAL HepG2 Assay for human p53 Transcription Factor (AID 2282994). The conditions noted are these: HepG2 p53 cis-element reporter, Attagene mRNA; actives raise or lower the signal. The gist of the method:
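HepG2 cells transiently transfected with cis-regulated multiple reporter transcription units, dosed 24 h. Reporter mRNA measured by RT-PCR, 6-FAM primer extension, HpaI digestion and capillary electrophoresis; bidirectional fit relative to DMSO.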

The target of assay [7] is Peroxisome proliferator-activated receptor gamma (Homo sapiens) (UniProt P37231). The experiment in a line: ATG_PPARg_TRANS: Attagene TRANS-FACTORIAL HepG2 Assay for human Peroxisome Proliferator-activated Receptor-gamma (PPARg) (AID 2283007; active = hit-call score of the fitted dose curve at least 0.9, where 1 is the maximum). In a few lines: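 Read-out: reporter mRNA induction, detected by fluorescence after RT-PCR and capillary electrophoresis. Transiently transfected human HepG2 liver cells carrying a chimeric NR-Gal4 construct were dosed for 24 h; activity was fitted upward relative to DMSO.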
Chain of Peroxisome proliferator-activated receptor gamma (Homo sapiens) (P37231 whole entry, looked up, the tested form may be a part): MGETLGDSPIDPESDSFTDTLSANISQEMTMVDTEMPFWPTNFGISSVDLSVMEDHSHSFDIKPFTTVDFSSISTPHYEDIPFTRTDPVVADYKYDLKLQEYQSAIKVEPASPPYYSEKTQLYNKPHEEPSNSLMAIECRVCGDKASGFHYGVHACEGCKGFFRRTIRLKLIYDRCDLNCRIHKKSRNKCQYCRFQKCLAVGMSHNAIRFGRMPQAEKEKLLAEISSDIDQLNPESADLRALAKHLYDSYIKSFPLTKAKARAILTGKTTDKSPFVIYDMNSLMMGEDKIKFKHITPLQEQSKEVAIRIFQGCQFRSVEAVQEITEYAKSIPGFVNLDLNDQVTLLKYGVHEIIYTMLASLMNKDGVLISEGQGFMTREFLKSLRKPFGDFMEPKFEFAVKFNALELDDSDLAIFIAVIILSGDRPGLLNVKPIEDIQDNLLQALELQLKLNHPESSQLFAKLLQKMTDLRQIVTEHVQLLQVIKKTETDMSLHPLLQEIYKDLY

Assay [8] concerns the target Nuclear receptor subfamily 1 group I member 2 (Homo sapiens) (UniProt O75469). The experiment in a line: ATG_PXR_TRANS: Attagene TRANS-FACTORIAL HepG2 Assay for human Pregnane X Receptor (PXR) (AID 2283008; active = hit-call score of the fitted dose curve at least 0.9, where 1 is the maximum). The gist of the method:
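HepG2 cells transiently transfected with GAL4-UAS reporter units and PXR-Gal4 chimera, exposed 24 h. Reporter mRNA quantified by RT-PCR, fluorescent labelling, HpaI digestion and capillary electrophoresis; gain of signal vs DMSO.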

The target in assay [9] is human Retinoic Acid Receptor gamma (RARg), RARG (gene 5916) (UniProt P13631). The experiment in a line: ATG_RARg_TRANS: Attagene TRANS-FACTORIAL HepG2 Assay for human Retinoic Acid Receptor gamma (RARg) (AID 2283009; active = hit-call score of the fitted dose curve at least 0.9, where 1 is the maximum). In a few lines:
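HepG2 transiently transfected with GAL4-UAS reporter units and chimeric NR-Gal4 constructs; 24 h compound exposure. Reporter mRNA quantified by RT-PCR, FAM labeling, HpaI digestion and capillary electrophoresis; gain-of-signal versus DMSO.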

In assay [10] the target is human RAR-related Orphan Receptor beta (RORb), RORB (gene 6096) (UniProt Q92753). The experiment in a line: ATG_RORb_TRANS: Attagene TRANS-FACTORIAL HepG2 Assay for human RAR-related Orphan Receptor beta (RORb) (AID 2283010; active = hit-call score of the fitted dose curve at least 0.9, where 1 is the maximum). The gist of the method:
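HepG2 cells transiently transfected with GAL4-UAS reporter units expressing chimeric NR-Gal4 protein; reporter mRNA measured 24 h after dosing by RT-PCR, 6-FAM labelling and capillary electrophoresis. Gain-of-signal fitted relative to DMSO baseline.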

In assay [11] the target is human Peroxisome Proliferator-activated Receptor delta (PPARd), PPARD (gene 5467) (UniProt Q03181). The assay can be described thus: ATG_PPARd_TRANS: Attagene TRANS-FACTORIAL HepG2 Assay for human Peroxisome Proliferator-activated Receptor delta (PPARd) (AID 2283002; active = hit-call score of the fitted dose curve at least 0.9, where 1 is the maximum). In a few lines: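 Measured quantity: GAL4-UAS reporter transcript induction in HepG2 after 24 h chemical dosing, with NR-Gal4 chimeras supplied by transient transfection. Detection by RT-PCR and capillary electrophoresis; upward fit against DMSO.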
Chain of human Peroxisome Proliferator-activated Receptor delta (PPARd), PPARD (gene 5467) (Q03181 whole entry, looked up, the tested form may be a part): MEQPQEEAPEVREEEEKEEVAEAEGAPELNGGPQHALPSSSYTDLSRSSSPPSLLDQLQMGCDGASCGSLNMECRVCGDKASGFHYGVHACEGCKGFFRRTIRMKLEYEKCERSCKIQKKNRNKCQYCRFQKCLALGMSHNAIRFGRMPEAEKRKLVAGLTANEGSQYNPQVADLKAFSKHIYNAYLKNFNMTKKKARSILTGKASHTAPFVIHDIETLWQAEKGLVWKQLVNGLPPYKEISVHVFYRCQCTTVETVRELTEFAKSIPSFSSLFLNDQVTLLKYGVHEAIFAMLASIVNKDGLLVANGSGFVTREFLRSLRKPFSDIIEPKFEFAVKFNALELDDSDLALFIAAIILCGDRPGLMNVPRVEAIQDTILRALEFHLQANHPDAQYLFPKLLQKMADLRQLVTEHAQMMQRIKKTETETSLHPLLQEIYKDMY

Assay [12] has as its target Retinoic acid receptor alpha (Homo sapiens) (UniProt P10276). The assay can be described thus: ATG_RARa_TRANS: Attagene TRANS-FACTORIAL HepG2 Assay for human Retinoic Acid Receptor alpha (RARa) (AID 2283005; active = hit-call score of the fitted dose curve at least 0.9, where 1 is the maximum). The gist of the method:
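HepG2 cells transiently transfected with multiple reporter units expressing chimeric RARα-GAL4 fusion, with GAL4-UAS-driven reporters. After 24 h compound exposure, reporter mRNA induction quantified by RT-PCR and capillary electrophoresis with fluorescent labeling; gain-of-signal fitted relative to DMSO control.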

The target of assay [13] is human Retinoic Acid Receptor beta (RARb), RARB (gene 5915) (UniProt P10826). The experiment in a line: ATG_RARb_TRANS: Attagene TRANS-FACTORIAL HepG2 Assay for human Retinoic Acid Receptor beta (AID 2283004; active = hit-call score of the fitted dose curve at least 0.9, where 1 is the maximum). The gist of the method: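 HepG2 cells were transiently transfected with GAL4-UAS reporter units that report activity of exogenous chimeric NR-Gal4 proteins, then exposed to compound for 24 h. Reporter mRNA was quantified by RT-PCR with capillary electrophoresis fluorescence, as gain of signal over DMSO.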
Chain of human Retinoic Acid Receptor beta (RARb), RARB (gene 5915) (P10826 whole entry, looked up, the tested form may be a part): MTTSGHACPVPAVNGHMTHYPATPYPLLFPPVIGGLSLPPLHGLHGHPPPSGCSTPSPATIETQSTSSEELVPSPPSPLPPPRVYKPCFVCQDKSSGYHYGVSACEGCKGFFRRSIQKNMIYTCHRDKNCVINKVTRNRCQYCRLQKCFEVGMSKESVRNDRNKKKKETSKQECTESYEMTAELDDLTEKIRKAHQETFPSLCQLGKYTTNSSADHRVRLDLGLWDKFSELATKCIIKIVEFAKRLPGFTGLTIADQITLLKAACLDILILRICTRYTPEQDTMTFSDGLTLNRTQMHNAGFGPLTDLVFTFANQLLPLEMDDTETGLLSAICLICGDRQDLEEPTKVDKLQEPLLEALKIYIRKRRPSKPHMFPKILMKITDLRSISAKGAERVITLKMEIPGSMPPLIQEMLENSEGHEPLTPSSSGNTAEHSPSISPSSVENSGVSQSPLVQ

The nature of assay [14]: ATG_NRF2_ARE_CIS: Attagene CIS-FACTORIAL HepG2 Assay for human Nuclear Factor Erythroid 2 Related Factor 2 (NFR2) response to Antioxidant Response Elements (ARE) (AID 2282992).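 Note: reporter mRNA level measured by RT-PCR and capillary electrophoresis fluorescence.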 The settings on record: HepG2 Attagene ARE/NRF2 reporter, transcription factor activity; actives raise or lower the signal. The gist of the method: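 HepG2 cells transiently transfected with multiplexed cis-element reporter constructs, 24 h after chemical dosing; reporter mRNA quantified by RT-PCR, fluorescent primer extension, HpaI digestion and capillary electrophoresis. Bidirectional fit relative to DMSO.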

The nature of assay [15]: BSK_3C_TissueFactor: BioMAP Diversity Plus: 3C Assay for Tissue Factor Biomarker Activity (AID 2282997). The settings on record: BioMAP 3C HUVEC, tissue factor biomarker readout; actives raise or lower the signal. The gist of the method: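 HUVEC were treated 24 h, then surface tissue factor measured by ELISA and fitted bidirectionally against DMSO. Parallel SRB total-protein staining assessed overt cytotoxicity at the same time point.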

The nature of assay [16]: BSK_3C_uPAR: BioMAP Diversity Plus: 3C Assay for Urokinase-type plasminogen activator receptor (uPAR) Biomarker Activity (AID 2282998). The settings on record: BioMAP 3C HUVEC, uPAR biomarker ELISA; actives raise or lower the signal. The gist of the method:
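Readout: ELISA for surface uPAR. System: human umbilical vein endothelial primary cells, 24 h after chemical exposure. Analysis: bidirectional fit, DMSO baseline.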

Assay [17] can be described thus: BSK_3C_VCAM1: BioMAP Diversity Plus: 3C Assay for Vascular cell adhesion molecule 1 (VCAM1) Biomarker Activity (AID 2282999). The settings on record: BioMAP 3C HUVEC, VCAM1 ELISA, cytokine-stimulated; actives raise or lower the signal. The gist of the method: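 Human umbilical vein endothelial cells were dosed with compound for 24 h, after which cell-surface VCAM-1 was quantified by ELISA. Bidirectional curve fitting used DMSO as negative control and activity baseline.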

The nature of assay [18]: BSK_4H_Eotaxin3: BioMAP Diversity Plus: 4H Assay for Eotaxin 3 Biomarker Activity (AID 2283000). The conditions noted are these: primary human endothelial cells (HUVEC); actives raise or lower the signal. The gist of the method: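 Eotaxin-3 (CCL26) levels were measured by ELISA in HUVEC primary cultures 24 h post-dosing. Gain or loss of signal was fitted in both directions, with DMSO serving as baseline and negative control.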

Read-out in assay [19]: Intercellular Adhesion Molecule 1 (ICAM1), ICAM1 (gene 3383)
The experiment in a line: BSK_3C_ICAM1: BioMAP Diversity Plus: 3C Assay for Intercellular Adhesion Molecule 1 (ICAM1) Biomarker Activity (AID 2283003). The conditions noted are these: primary human endothelial cells (HUVEC); actives raise or lower the signal. The gist of the method: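 HUVEC primary cells stimulated under 3C conditions; ICAM1 measured by ELISA 24 h after compound dosing. Curves fitted bidirectionally against the DMSO baseline. Overt cytotoxicity checked by SRB staining of parallel cultures.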

Assay [20] in a line: BSK_3C_Proliferation: Cell Proliferation Assessment in the BioMAP Diversity Plus: 3C Assay (AID 2283006).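 Note: potency may reflect either rise or fall in cell number versus DMSO.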 The conditions noted are these: primary human endothelial cells (HUVEC). In a few lines:
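Subconfluent HUVEC (3C system) cultured with chemical; relative cell number read at 48 h by sulforhodamine B total-protein staining (0.1% SRB after 10% TCA fixation, 560 nm). Bidirectional fit relative to DMSO.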

The results in this text go back to PubChem BioAssay (EPA / NIEHS).

Each structure is given as a SMILES string. Records with an inconclusive call do not appear. Activity calls are given as the source filed them. Rule for the calls, unless noted: active = hit-call score of the fitted dose curve at least 0.9, where 1 is the maximum; inactive = score below 0.9.

Chain of human Peroxisome Proliferator-activated Receptor alpha (PPARa), PPARA (gene 5465) (Q07869 whole entry, looked up, the tested form may be a part): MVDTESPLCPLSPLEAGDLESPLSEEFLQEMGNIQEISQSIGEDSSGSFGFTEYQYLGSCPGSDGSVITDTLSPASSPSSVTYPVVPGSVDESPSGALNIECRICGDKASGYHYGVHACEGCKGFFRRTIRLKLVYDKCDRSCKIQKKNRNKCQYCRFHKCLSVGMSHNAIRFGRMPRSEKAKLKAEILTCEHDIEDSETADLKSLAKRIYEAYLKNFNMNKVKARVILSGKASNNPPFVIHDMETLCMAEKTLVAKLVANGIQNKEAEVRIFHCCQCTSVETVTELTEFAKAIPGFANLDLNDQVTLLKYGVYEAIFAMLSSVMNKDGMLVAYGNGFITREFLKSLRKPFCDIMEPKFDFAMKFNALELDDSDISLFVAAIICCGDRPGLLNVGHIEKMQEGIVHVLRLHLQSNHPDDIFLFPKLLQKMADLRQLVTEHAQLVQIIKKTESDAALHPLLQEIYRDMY
Chain of Cellular tumor antigen p53 (Homo sapiens) (P04637 whole entry, looked up): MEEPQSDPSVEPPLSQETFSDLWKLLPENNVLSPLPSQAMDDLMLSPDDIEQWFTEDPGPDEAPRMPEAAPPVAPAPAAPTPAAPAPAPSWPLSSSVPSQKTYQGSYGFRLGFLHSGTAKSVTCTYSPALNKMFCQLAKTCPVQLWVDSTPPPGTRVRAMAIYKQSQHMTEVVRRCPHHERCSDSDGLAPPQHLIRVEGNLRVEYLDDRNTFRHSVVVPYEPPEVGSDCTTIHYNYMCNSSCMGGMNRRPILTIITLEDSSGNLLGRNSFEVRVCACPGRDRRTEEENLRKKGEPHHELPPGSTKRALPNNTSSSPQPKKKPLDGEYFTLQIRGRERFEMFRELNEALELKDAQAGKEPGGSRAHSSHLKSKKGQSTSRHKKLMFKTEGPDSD
Chain of Nuclear receptor subfamily 1 group I member 2 (Homo sapiens) (O75469 whole entry, looked up, the tested form may be a part): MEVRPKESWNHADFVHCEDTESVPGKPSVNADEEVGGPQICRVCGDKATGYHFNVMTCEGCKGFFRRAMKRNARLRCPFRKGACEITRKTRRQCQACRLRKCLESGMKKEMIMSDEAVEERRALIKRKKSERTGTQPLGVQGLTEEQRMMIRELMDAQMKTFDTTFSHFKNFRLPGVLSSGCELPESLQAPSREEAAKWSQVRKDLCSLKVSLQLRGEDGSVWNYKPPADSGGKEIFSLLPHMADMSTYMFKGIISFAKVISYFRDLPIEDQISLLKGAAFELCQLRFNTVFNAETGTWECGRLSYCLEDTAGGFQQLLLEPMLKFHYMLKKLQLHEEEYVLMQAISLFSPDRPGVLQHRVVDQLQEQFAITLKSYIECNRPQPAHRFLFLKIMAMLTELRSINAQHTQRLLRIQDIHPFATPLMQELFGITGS
Chain of human RAR-related Orphan Receptor beta (RORb), RORB (gene 6096) (Q92753 whole entry, looked up, the tested form may be a part): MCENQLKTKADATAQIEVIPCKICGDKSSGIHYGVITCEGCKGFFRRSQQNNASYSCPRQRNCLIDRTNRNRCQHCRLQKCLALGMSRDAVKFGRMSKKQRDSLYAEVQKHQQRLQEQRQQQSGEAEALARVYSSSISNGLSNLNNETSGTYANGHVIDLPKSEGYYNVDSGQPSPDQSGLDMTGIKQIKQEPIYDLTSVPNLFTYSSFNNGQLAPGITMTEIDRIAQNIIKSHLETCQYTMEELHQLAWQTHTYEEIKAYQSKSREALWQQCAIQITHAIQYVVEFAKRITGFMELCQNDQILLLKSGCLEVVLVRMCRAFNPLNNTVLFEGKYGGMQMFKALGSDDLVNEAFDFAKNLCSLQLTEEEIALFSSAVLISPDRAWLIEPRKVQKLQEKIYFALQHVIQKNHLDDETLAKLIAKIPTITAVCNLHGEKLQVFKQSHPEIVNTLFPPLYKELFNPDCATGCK
Chain of human Retinoic Acid Receptor gamma (RARg), RARG (gene 5916) (P13631 whole entry, looked up, the tested form may be a part): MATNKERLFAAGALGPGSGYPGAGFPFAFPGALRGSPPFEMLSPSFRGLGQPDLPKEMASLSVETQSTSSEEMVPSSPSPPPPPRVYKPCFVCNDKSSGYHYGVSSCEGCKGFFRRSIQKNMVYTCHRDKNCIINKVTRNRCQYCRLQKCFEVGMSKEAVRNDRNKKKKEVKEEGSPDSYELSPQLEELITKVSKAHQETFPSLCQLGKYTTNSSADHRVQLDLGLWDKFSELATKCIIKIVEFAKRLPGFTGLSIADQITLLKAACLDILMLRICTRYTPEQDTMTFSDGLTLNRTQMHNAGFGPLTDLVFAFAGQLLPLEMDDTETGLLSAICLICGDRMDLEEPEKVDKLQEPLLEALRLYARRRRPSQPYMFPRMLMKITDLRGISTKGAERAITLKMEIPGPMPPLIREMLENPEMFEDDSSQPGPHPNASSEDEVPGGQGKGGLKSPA
Chain of Retinoic acid receptor alpha (Homo sapiens) (P10276 whole entry, looked up, the tested form may be a part): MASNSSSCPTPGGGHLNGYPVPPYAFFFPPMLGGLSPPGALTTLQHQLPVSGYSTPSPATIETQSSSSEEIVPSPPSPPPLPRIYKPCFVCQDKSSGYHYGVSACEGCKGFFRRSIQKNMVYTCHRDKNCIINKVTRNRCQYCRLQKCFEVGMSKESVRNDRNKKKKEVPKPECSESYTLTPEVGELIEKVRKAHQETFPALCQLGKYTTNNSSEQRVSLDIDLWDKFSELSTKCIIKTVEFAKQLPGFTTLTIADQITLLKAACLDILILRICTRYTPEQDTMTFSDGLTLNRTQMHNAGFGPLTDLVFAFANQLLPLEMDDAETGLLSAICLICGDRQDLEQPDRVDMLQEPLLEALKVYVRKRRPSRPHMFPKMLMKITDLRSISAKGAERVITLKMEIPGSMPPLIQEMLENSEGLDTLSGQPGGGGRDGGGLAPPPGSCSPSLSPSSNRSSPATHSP

In the case of `C=C(C)C(=O)OCC(C)C`, the result in assay [1], in assay [2], in assay [3], in assay [4] and in assay [5] was inactive.

Turning to `COC(=O)c1ccc2cc(C(=O)OC)ccc2c1`, the outcome in assay [1], in assay [2], in assay [3], in assay [4], in [6] and in assay [5] was inactive. Also, the compound was classed as inactive in assay [8], in assay [9] and in assay [10]. Besides, the AC50 in [7] is 26.3 µM (active).

As for `CCCOC(=O)CCCCC(=O)OCCC`, the call in [1], in [2], in assay [3], in assay [4], in assay [6] and in assay [5] was inactive. Further, the compound was called inactive in assay [11], in assay [7] and in assay [8].

With `CCCCCCCCCCCSCC(=O)O`, the compound was classed as inactive in assay [1], in [2], in [3], in assay [6], in [12] and in assay [8]. The half-maximal activity concentration (AC50) in assay [4] was 79.2 µM (active); in [5], 2.85 µM (active); in assay [11] it was 7.11 µM (active).

`CC(C)(C)c1n[nH]c(=O)n(N)c1=O`: the result in assay [1], in assay [2], in assay [3], in assay [4], in assay [6] and in [13] was inactive. In addition, the result in assay [7], in [8] and in [9] was inactive.

On to `C/C=C\C/C=C/CCCCCCCCOC(C)=O`, for which the compound was called inactive in assay [1], in assay [2], in assay [16], in assay [5], in assay [11] and in [19]. The compound was called inactive in [10]. The concentration at half-maximal activity (AC50) was 26.8 µM (active) in assay [14]; 39.5 µM (active) in [4]; 162 µM (active) in assay [6]; 9.54 µM (active) in assay [15]; 26 µM (active) in assay [17]; 28.9 µM (active) in assay [18]. The results for the concentration at half-maximal activity (AC50) in assay [20], in [7] and in assay [8] were 22.3 µM (active), 8.89 µM (active) and 40.8 µM (active), respectively.
